# According to PubChem BioAssay (NCATS):
# Results filed as inconclusive are left out. Unmarked numbers belong to inactive results. The source made the active and inactive calls. The call rests on the fitted dose curve; in most records, active means well fitted cell-killing curve with a large enough effect; inconclusive means small, poorly fitted or top-dose-only effect, or effect the other way; inactive means flat fitted curve, though single readings scatter. Where a SMILES comes first, the peptide text is derived from it. [ ]: non-standard residue; d: D form. ξ: configuration not given here. ξTyr(βOH) = NC(C(=O)O)C(O)c1ccc(O)cc1
# Tested on: C33A
# Test: Primary qHTS to identify gynecologic anti-cancer compounds using libraries of approved drugs and bioactive compounds (AID 1345084); further: nearly all actives have a fitted effect of over 55% in size
# Conditions: Gynecologic cancer cell panel viability, ATPlite luminescence, 48 h; series mostly up to 57.5 µM; activity change, negative = cytotoxicity: at the top concentration
# Outline: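 Cell viability after 48 h drug treatment, ATPlite luminescence readout; five doses.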
# On the % scale 0 is the no-effect control and ±100 the full control effect; potency means the concentration at half of the fitted maximal effect.
SMILES,"activity change, negative = cytotoxicity",Potency
NC1(c2ccc(NC(=O)c3ccnc(-c4cc(C(=O)O)ccn4)c3)cc2)CC1,14.7%,–
CCCC/C=C\CCCCCc1cc(=O)c2ccccc2n1C,2.26% [at 38.5 µM],–
COCc1c(O)c(C(=O)O)c(C)c2c1OC(=O)c1c(C)cc(O)c(CO)c1O2,18.2% [at 38.5 µM],–
C/C=C/C=C/C1=C2C(=O)C3(C)C4C(C(=O)CC(O)/C=C/C)=C(O1)C1(C)C2C2(C)OC1(O)C4(C)OC23O (stereo not given),-23.3% [at 25.3 µM],–
CC12CC(O)C(O)C=C1c1cc(O)cc(O)c1C(=O)O2 (stereo not given),-2.25%,–
C=C1C2(C)CC3C4(C)C=CC(=O)OC(C)(C)C4CCC3(C)C1(C(=O)OC)C(=O)C(C)(O)C2=O (stereo not given),-1.54% [at 25.3 µM],–
CC1(C)[C@H]2C[C@H](C/C=C\CCCC(=O)O)[C@@H](NC(=O)c3csc4ccc(O)cc34)[C@@H]1C2,3.86%,–
CC(C)c1ccc2c(c1)CCC1[C@](C)(C(=O)O)CCC[C@]21C (stereo not given in full),16.5%,–
C[C@@H]1O[C@@H](OC(=O)Cc2ccccc2)[C@H](O)[C@H](O)[C@H]1O,1.95%,–
Cn1cc(-c2c[nH]c3ncnc(N4CCOCC4)c23)cn1,20.4%,–
CC(C)C1NC(=O)C(CC2(O)c3ccccc3N3C(=O)C(Cc4ccccc4)NC32)NC1=O (stereo not given),0.602% [at 25.3 µM],–
C[C@@]12CC3(S(=O)(=O)O)OC(O1)[C@]1(COC(=O)c4ccccc4)[C@H]3C[C@]21O[C@@H]1O[C@H](CO)[C@@H](O)[C@H](O)[C@H]1O,3.53% [at 25.3 µM],–
CC(C)C1NC(=O)CNC(=O)C2CCCN2C(=O)C(Cc2c[nH]c3ccccc23)NC(=O)CNC(=O)C(C(O)c2ccc(O)cc2)NC(=O)CNC1=O (stereo not given) (cyclo(G[ξTyr(βOH)]GWPGV); configuration not given here),3.56% [at 25.3 µM],–
CC(=C\C(C)O)/C=C(\C)C(=O)CC1CC(CC(N)=O)CC(=O)O1 (stereo not given),4.83% [at 38.5 µM],–
CC(=O)OCC1=CCC2C(C)(C)CCCC2(C)C12CCC(C)(CC(=O)O)O2 (stereo not given),-2.25% [at 38.5 µM],–
C[C@H]1CC[C@H]2[C@@H](C=C[C@@](C)(O)[C@]2(C)C(=O)CCO)C1,1.25%,–
CC1=C(CO)CC(C(C)C2CCC3C4CC=C5CC(OC6OC(COC7OC(CO)C(O)C(O)C7O)C(O)C(O)C6O)CC(O)C5(C)C4CCC23C)OC1=O (stereo not given),-0.0804% [at 25.3 µM],–
CC(=O)c1c(C)cccc1O[C@@H]1O[C@H](CO)[C@@H](O)[C@H](O)[C@H]1O,5.46% [at 38.5 µM],–
C/C1=C\CC[C@]2(C)O[C@H]2C(=O)c2c(C)coc2C1,–,7.94 µM (active)
CNc1nc(C)nc(N[C@H]2CCC[C@@H](C(=O)NCc3ccc(C#N)cc3C(F)(F)F)C2)n1,2.25%,–
CC(=O)O[C@@H]1[C@@H](O)[C@H](C)O[C@@H](O[C@H]2[C@@H]3C=CO[C@@H](O[C@@H]4O[C@H](CO)[C@@H](O)[C@H](O)[C@H]4OC(C)=O)[C@@H]3[C@@]3(CO)O[C@@H]23)[C@@H]1OC(=O)/C=C/c1ccc(O)cc1,1.82% [at 25.3 µM],–
CCC1=C(C)C(=O)C(C)CC12C(=O)CCC2C(=O)O (stereo not given),1.92%,–
Nc1ncnc2c1c(COc1cccc(Cl)c1)nn2C1CCOCC1,0.651%,–
CC1(C)CC[C@]2(C(=O)O[C@@H]3O[C@H](CO)[C@@H](O)[C@H](O)[C@H]3O)CC[C@]3(C)C(=CCC4[C@@]5(C)CC[C@H](O[C@@H]6O[C@H](C(=O)O)[C@@H](O[C@@H]7O[C@H](CO)[C@@H](O)[C@H](O)[C@H]7O)[C@H](O)[C@H]6O[C@@H]6O[C@H](CO)[C@@H](O)[C@H](O)[C@H]6O)C(C)(C)C5CC[C@]43C)C2C1 (stereo not given in full),-1.12% [at 11.6 µM],–
C=C(C(=O)OC)[C@]12O[C@@](C)(CC[C@@]3(O)/C(=C\C)C(=O)O[C@]3(C)C[C@@H]1OC(=O)C(CO)CN1CCCC1C(=O)O)CC2=O (stereo not given in full),2.67% [at 25.3 µM],–
COc1cc(/C=C/C(=O)O[C@H]2[C@@H]3C=CO[C@@H](O[C@@H]4O[C@H](CO)[C@@H](O)[C@H](O)[C@H]4O)[C@@H]3[C@@]3(CO)O[C@@H]23)ccc1O,-1.45% [at 25.3 µM],–
COC1OC(=O)C2=C1C1(C)CCCC(C)(C)C1CC2O (stereo not given),9.3%,–
C/C1=C\CC(C)(C)/C=C/C/C(C(=O)O)=C/CC1,-3.18%,–
CC1CCC2(NC1)OC1C(O)C3C4CCC5CC(O[C@@H]6O[C@H](CO)[C@@H](O)[C@H](O)[C@H]6O[C@@H]6O[C@@H](C)[C@H](O)[C@@H](O)[C@H]6O)CCC5(C)C4CCC3(C)C1C2C (stereo not given in full),12% [at 25.3 µM],–
O=C(O)/C=C/c1ccc2occc2c1O[C@@H]1O[C@H](CO)[C@@H](O)[C@H](O)[C@H]1O,5.38% [at 38.5 µM],–
